# Experimental data: PubChem BioAssay (EPA / NIEHS)
# Where “and” joins values, the source holds several entries; their conditions need not be identical. Equal entries are not always repeated. More than one record can exist for a structure, and the calls need not agree. Calls of active or inactive are those of the source. How the source made its calls: active means hit-call score of the fitted dose curve at least 0.9, where 1 is the maximum; inactive means score below 0.9.
# Read-out: Matrix Metallopeptidase 1 (MMP1), MMP1 (gene 4312)
# Assay: BSK_hDFCGF_MMP1: BioMAP Diversity Plus: hDFCGF Assay for Matrix Metallopeptidase 1 (MMP1) Biomarker Activity (AID 2283064)
# Conditions: primary human foreskin fibroblasts; actives raise or lower the signal
# Experimental: BSK_hDFCGF is a cell-based, multiplexed-readout assay that uses foreskin fibroblast, a human skin primary cell, with measurements taken at 24 hours after chemical dosing in a 96-well plate.BSK_hDFCGF_MMP1 is an assay component measured in the BSK_hDFCGF assay. It measures MMP-1 antibody related to regulation of gene expression using ELISA technology.Data from the assay component BSK_hDFCGF_MMP1 was analyzed into 1 assay endpoint. This assay endpoint, BSK_hDFCGF_MMP1, was analyzed with bidirectional fitting relative to DMSO as the negative control and baseline of activity. Using a type of binding reporter, gain or loss-of-signal activity can be used to understand changes in the signaling as they relate to the gene MMP1. Furthermore, this assay endpoint can be referred to as a primary readout, because this assay has produced multiple assay endpoints where this one serves a signaling function. To generalize the intended target to other relatable targets, this assay endpoint is annotated to the protease intended target family, where the subfamily is matrix metalloproteinase.
# The levels of cell surface (or secreted, indicated by the prefix "s") biomarker endpoints were measured by ELISA. Overt cytotoxicity to cells in confluent adherent cultures (all systems other than the BT system) was assessed by measuring total protein levels using sulforhodamine B (SRB) staining in parallel cultures at the time of biomarker measurements, indicated as SRB endpoints. For proliferation assays for adherent cell types, individual cell types are cultured at sub-confluence and relative cell numbers quantified by SRB staining at time points optimized for each system (48 h: 3C and CASM3C systems; 72 h: BT and HDF3CGF systems; 96 h: SAg system). SRB was performed by staining cells with 0.1% SRB after fixation with 10% TCA and reading wells at 560 nm.Viability and proliferation of PBMC (T cells) was quantified by Alamar Blue reduction for the SAg and BT systems. For PBMC viability (referred to as PBMC Cytotoxicity within the assay endpoint names), cells were plated (75,000/well in a 96-well plate) and then chemical samples added for 1 h before addition of activators, SEB and TSST-1 (20 ng/mL final concentration each). Cells were incubated for 90 h. Then, Alamar Blue (20 uL/well) (Invitrogen, Cat DAL1100) was added for 6 h, and the plates were read with a fluorescence microplate reader at 546/580 nm (excitation/emission). For PBMC proliferation, cells were plated and activated as above but incubated for only 16 h prior to addition of Alamar Blue. Plates were read after 6 h.
SMILES,AC50,outcome
Cc1cc(C)c(O)c(C(C)(C)C)c1,34 µM (active),–
CC(C)(C)c1cc(CCC(=O)NCCCCCCNC(=O)CCc2cc(C(C)(C)C)c(O)c(C(C)(C)C)c2)cc(C(C)(C)C)c1O,–,inactive
O=C(Cl)C(F)(F)C(F)(F)C(F)(F)C(F)(F)C(F)(F)C(F)(F)C(F)(F)F,–,inactive
O=C(O)C(F)(F)C(F)(F)C(F)(F)C(F)(F)C(F)(F)C(F)(F)C(F)F,–,inactive
NC(=O)C(F)(F)C(F)(F)C(F)(F)C(F)F,–,inactive
OCC(F)(F)C(F)(F)C(F)(F)C(F)(F)C(F)(F)C(F)(F)C(F)(F)C(F)(F)CO,55.2 µM (active) and 48.8 µM (active),–
O=C(F)C1(F)C(F)(F)C(F)(F)C(F)(F)C(F)(F)C1(F)F,–,inactive
OCCCCC(F)(F)C(F)(F)C(F)(F)C(F)(F)F,–,inactive
O=C(O)CCC(F)(F)C(F)(F)C(F)(F)C(F)(F)C(F)(F)C(F)(F)C(F)(F)F,–,inactive
O=C=Nc1cccc2c(N=C=O)cccc12,–,inactive
CCN=C1C=CC(=C(c2ccc(N(CC)CC)cc2)c2ccc(N(CC)CC)cc2)c2ccccc21,1.29 µM (active) and 1.26 µM (active),–
NC(=O)C(F)(F)C(F)(F)C(F)(F)F,–,inactive
C=CC(=O)OCC(F)(F)C(F)(F)C(F)(F)C(F)(F)C(F)(F)C(F)(F)C(F)(F)C(F)F,–,inactive
C=CC(=O)OCCC(F)(F)C(F)(F)C(F)(F)C(F)(F)F,14.5 µM (active) and 18.3 µM (active),–
C[Si](Cl)(Cl)CCC(F)(F)C(F)(F)C(F)(F)C(F)(F)C(F)(F)C(F)(F)F,1.18 µM (active),inactive
C=C(C)C(=O)OCC(F)(F)C(F)(F)C(F)(F)C(F)F,–,inactive
CCN(CCO)S(=O)(=O)C(F)(F)C(F)(F)C(F)(F)C(F)(F)C(F)(F)C(F)(F)C(F)(F)C(F)(F)F,50.1 µM (active),inactive
Cc1cnccn1,–,inactive
O=C=NCc1cccc(CN=C=O)c1,–,inactive

SMILES,AC50,outcome
OCC(F)(F)C(F)(F)C(F)(F)C(F)(F)C(F)(F)C(F)(F)CO,–,inactive
NC(O)(C(F)(F)F)C(F)(F)F,–,inactive
O=C(O)CCC(F)(F)C(F)(F)C(F)(F)F,–,inactive
O=C(Cl)C(F)(F)C(F)(F)C(F)(F)C(F)(F)C(F)(F)C(F)(F)F,–,inactive
NCC(F)(F)C(F)(F)C(F)(F)C(F)(F)C(F)(F)C(F)(F)C(F)(F)C(F)(F)F,–,inactive
O=C(O)C(F)(F)C(F)(F)C(F)(F)OC(F)(F)F,–,inactive
OCCCC(F)(F)C(F)(F)C(F)(F)C(F)(F)C(F)(F)C(F)(F)C(F)(F)C(F)(F)F,19 µM (active) and 13.3 µM (active),–
COC(F)(C(F)F)C(F)(F)F (stereo not given),–,inactive
NC(=O)C(F)(F)C(F)(F)C(F)(F)C(F)(F)C(N)=O,–,inactive
OCC(O)CC(F)(F)C(F)(F)C(F)(F)C(F)(F)C(F)(F)C(F)(F)C(F)(F)C(F)(F)F (stereo not given),–,inactive
OC(O)C(F)(F)C(F)(F)F,–,inactive
CCN(CC)c1ccc(C=O)cc1,–,inactive
C[C@]12CC[C@H]3C(=CCc4cc(O)ccc43)[C@@H]1CCC2=O,–,inactive
CN(C(=O)C(F)(F)C(F)(F)C(F)(F)F)[Si](C)(C)C,–,inactive
CCN(CC)c1ccc(C=O)c(O)c1,–,inactive
CC1=CC2C3C=CC(C3)C2C1C (stereo not given),–,inactive
O=S(=O)(O)CCC(F)(F)C(F)(F)C(F)(F)C(F)(F)C(F)(F)C(F)(F)C(F)(F)C(F)(F)F,30 µM (active),inactive
FC(F)(F)C(F)(F)C(F)(F)CC1CO1 (stereo not given),–,inactive
